Test [1] can be described thus: qHTS assay for small molecules that induce genotoxicity in human embryonic kidney cells expressing luciferase-tagged ATAD5 (AID 651632). Note: nearly all actives have a fitted effect of over 15% in size. Note: potency is the fitted concentration of half-maximal effect. The method in brief:
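A rise in luciferase signal from ATAD5-tagged HEK293T cells marks genetic stress. Cells were exposed to compounds for 16 hr at 37C, 5% CO2, then luciferase was quantified after a 30 min room-temperature incubation with Amplite.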
On the technique in general: Quantitative high-throughput screening tests each substance at several concentrations.

Test [2] in a line: qHTS assay for small molecule agonists of the p53 signaling pathway - cell viability (AID 651633; calls by dose curve;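 note: p53RE-bla HCT reporter cells with a stable beta-lactamase p53 reporter; series mostly up to about 83 µM; nearly all actives have a fitted effect of over 30% in size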). The method in brief: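 p53RE-bla cells, seeded at 4,000 per well and rested 5 h at 37 C/5% CO2, received compounds in DMSO for 16 h at 37 C. CellTiter-Glo was then added, and luminescence was read after 30 min at room temperature to gauge cytotoxicity.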
The nature of test [3]: qHTS assay for small molecules that induce genotoxicity in human embryonic kidney cells expressing luciferase-tagged ATAD5 - cell viability (AID 651634; calls by dose curve; note: nearly all actives have a fitted effect of over 25% in size; note: potency is the fitted concentration of half-maximal effect). The gist of the method:
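Cytotoxicity counter-readout: after 15.5 hr compound treatment at 37C, live-cell protease activity in ATAD5-luciferase HEK293T cells measured by CellTiter-Fluor fluorescence, 30 min development at 37C.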

Test [4] is described as follows: qHTS assay for small molecule disruptors of the mitochondrial membrane potential - cell viability (AID 720634; calls by dose curve;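 note: human HepG2 liver cancer cells; series mostly up to about 83 µM; nearly all actives have a fitted effect of over 20% in size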). The method in brief:
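Cytotoxicity was quantified from ATP content by CellTiter-Glo luminescence in the same wells as the MMP dye read-out. HepG2 (2,000 cells/well) were plated overnight and exposed to compounds for 1 hr at 37 C.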

The nature of test [5]: qHTS assay to test for compound auto fluorescence at 590 nm (red) in HepG2 cells (AID 720674). The gist of the method:
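Compound auto-fluorescence is scored relative to Rose Bengal sodium, measured at 540/590 nm in live HepG2 cultures after 1 hr compound contact (37 C, 5% CO2).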

The nature of test [6]: qHTS assay to test for compound auto fluorescence at 535 nm (green) in HepG2 cells (AID 720675).
A short description of test [7]: qHTS assay to test for compound auto fluorescence at 460 nm (blue) in HEK293 cells (AID 720678). The method in brief: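 Blue read-out at excitation 405 nm and emission 460 nm follows overnight compound exposure of HEK293 cells at 37C in 5% CO2. Activity is given as auto fluorescence equivalency to triamterene.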
Test [8] can be described thus: qHTS assay to test for compound auto fluorescence at 590 nm (red) in HEK293 cells (AID 720679). The gist of the method: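 Red channel, Ex/Em 540/590nm; signal expressed as equivalency to Rose Bengal sodium. HEK293, 2,000 cells/well, 10% dialyzed FBS; 23 nL compound pinned after 4-5 hr attachment; overnight 37C/5% CO2 before reading.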

Experimental findings from PubChem BioAssay (Tox21) are described below.

Results filed as inconclusive are left out. Active and inactive are the calls of the source. Unless noted, calls come from the whole dose curve; as a rule, active = well fitted curve in the direction sought with a large enough effect in the repeat runs; inconclusive = weak or mixed curves; inactive = no such curve, though single readings can be large; an effect the other way counts as inactive or inconclusive.

Turning to `CO/N=C(\C(=O)N[C@@H]1C(=O)N2C(C(=O)O)=C(CSc3nnnn3C)CS[C@H]12)c1csc(N)n1`, the Potency result in test [1], in test [2], in test [3], in test [4], in test [5] and in test [6] was “inactive” throughout. The Potency result in test [7] and in test [8] was “inactive” in each case.
Turning to `NS(=O)(=O)c1cc2c(cc1Cl)NC(Cc1ccccc1)NS2(=O)=O` (configuration not stated), the Potency result in test [1], in test [2], in test [3], in test [4], in test [5] and in test [6] was “inactive” throughout. In addition, the Potency entry in test [7] and in test [8] was “inactive” in each case.
For `CC(C)(CO)[C@@H](O)C(=O)NCCCC(=O)O`, the Potency entry in test [1], in test [2], in test [3], in test [4], in test [5] and in test [6] was “inactive” each time. Moreover, the Potency result in test [7] and in test [8] was “inactive” in each case.
Turning to `C[Se]CCC(N)C(=O)O` (configuration not stated), the Potency result in test [1], in test [2], in test [3], in test [4], in test [5] and in test [6] was “inactive” each time. Also, the Potency result in test [7] and in test [8] was “inactive” throughout.
Turning to `CC(C)(S)[C@@H](N)C(=O)O`, the Potency result in test [1], in test [2], in test [3], in test [4], in test [5] and in test [6] was “inactive” each time. In addition, the Potency entry in test [7] and in test [8] was “inactive” each time.
Take `COc1cc(NCCCC(C)N)c2ncccc2c1` (configuration not stated): the Potency entry in test [1], in test [2], in test [3], in test [4], in test [5] and in test [6] was “inactive” in each case. The Potency entry in test [7] and in test [8] was “inactive” throughout.
For `C[C@H]1C[C@@H]2[C@H]([C@@H](O)C[C@@]3(C)[C@H]2CC[C@]3(O)C(=O)COC(=O)CCC(=O)O)[C@@]2(C)C=CC(=O)C=C12`, the Potency entry in test [1], in test [2], in test [3], in test [4], in test [5] and in test [6] was “inactive” throughout. For the same molecule, the Potency result in test [7] and in test [8] was “inactive” each time.
Take `CN(C)CC/C=C1/c2ccccc2CSc2ccccc21`: the Potency entry in test [1], in test [2], in test [3], in test [4], in test [5] and in test [6] was “inactive” in each case. Also, the Potency entry in test [7] and in test [8] was “inactive” throughout.
`C=C(NC(=O)C(=C)NC(=O)c1csc(C2=N[C@@H]3c4csc(n4)[C@H]4NC(=O)c5csc(n5)[C@H]([C@](C)(O)[C@@H](C)O)NC(=O)[C@H]5CSC(=N5)C(=CC)NC(=O)C([C@@H](C)O)NC(=O)c5csc(n5)[C@]3(CC2)NC(=O)[C@H](C)NC(=O)C(=C)NC(=O)[C@H](C)NC(=O)C([C@@H](C)CC)NC2C=Cc3c([C@H](C)O)cc(nc3C2O)C(=O)O[C@@H]4C)n1)C(N)=O` (some centres not stated): the Potency in test [1] is 11.4 µM (active). In addition, the Potency result in test [2], in test [3], in test [4], in test [5], in test [6] and in test [7] was “inactive” each time. Also, the Potency entry in test [8] is “inactive”.
As for `COc1c(O[C@@H]2O[C@H](CO)[C@@H](O)[C@H](O)[C@H]2O)cc2c(c1OC)-c1ccc(SC)c(=O)cc1[C@@H](NC(C)=O)CC2`, the Potency result in test [1], in test [2], in test [3], in test [4], in test [5] and in test [6] was “inactive” throughout. The Potency entry in test [7] and in test [8] was “inactive” throughout.
In the case of `CC(C)(C)NCC(O)c1ccc(O)c(CO)n1` (configuration not stated), the Potency result in test [1], in test [2], in test [3], in test [4], in test [5] and in test [6] was “inactive” throughout. Besides, the Potency result in test [7] and in test [8] was “inactive” each time.
In the case of `CC(C)=CCC/C(C)=C/C=C/C(C)=C/C=C/C(C)=C/C=C/C=C(C)/C=C/C=C(C)/C=C/C=C(\C)CCC=C(C)C`, the Potency result in test [1], in test [2], in test [3], in test [4], in test [5] and in test [6] was “inactive” each time. The Potency entry in test [7] and in test [8] was “inactive” in each case.
Regarding `CCCCCCCCCCCCCCCCCC(=O)OCC(C)O` (configuration not stated), the Potency result in test [1], in test [2], in test [4], in test [5], in test [6] and in test [7] was “inactive” in each case. For the same molecule, in test [8], the Potency entry was “inactive”. The Potency in test [3] is 23.7 µM (active).
Take `CC[C@@H](C(=O)[C@@H](C)[C@@H](O)[C@H](C)[C@@H]1O[C@@H]([C@@H](CC)C(=O)O)CC[C@@H]1C)[C@H]1O[C@]2(C=C[C@@H](O)[C@]3(CC[C@@](C)([C@H]4CC[C@](O)(CC)[C@H](C)O4)O3)O2)[C@H](C)C[C@@H]1C`: the Potency result in test [1], in test [2], in test [4], in test [5], in test [6] and in test [7] was “inactive” each time. In test [8], the Potency entry is “inactive”. Besides, the Potency in test [3] was 8.41 µM (active).
In the case of `Cc1cc(C)c(NC(=O)C[C@H](CC(=O)O)c2cccc3ccccc23)c(C(=O)N2CCC3(CCCC3)CC2)c1`, the Potency result in test [1], in test [2], in test [3], in test [4], in test [5] and in test [6] was “inactive” throughout. Moreover, the Potency result in test [7] and in test [8] was “inactive” in each case.
Regarding `CCCOc1cc(N)ccc1C(=O)OCCN(CC)CC`, the Potency entry in test [1], in test [2], in test [3], in test [4], in test [5] and in test [6] was “inactive” throughout. Further, the Potency entry in test [7] and in test [8] was “inactive” each time.
Turning to `CCCCC(F)(F)[C@@]1(O)CC[C@H]2[C@@H](CC(=O)[C@@H]2CCCCCCC(=O)O)O1`, the Potency result in test [1], in test [2], in test [3], in test [4], in test [5] and in test [6] was “inactive” throughout. In addition, the Potency entry in test [7] and in test [8] was “inactive” each time.
With `COc1cc2c(cc1OC)[C@@H](c1ccccc1)CN(C)CC2`, the Potency entry in test [1], in test [2], in test [3], in test [4], in test [5] and in test [6] was “inactive” each time. The Potency result in test [7] and in test [8] was “inactive” throughout.
As to `CCN(CC)CCC(=O)N1c2ccccc2Sc2ccc(Cl)cc21`, the Potency result in test [1], in test [2], in test [3], in test [4], in test [5] and in test [6] was “inactive” each time. Besides, the Potency result in test [7] and in test [8] was “inactive” throughout.
